Experimental data taken from PubChem BioAssay AID1850 (Southern Research Specialized Biocontainment Screening …, 2009).
“And” between values parts separate entries of the source, which are not always exact repeats. Equal values may be shown once. The campaign covered roughly 310,000 compounds. About 1,000 (0.32%) were called active. Only a sample is shown. Measured potencies and affinities stand elsewhere. Unmarked numbers belong to inactive results. No rule for the calls is given here.

assay: Inhibition of PhoP regulon, Salmonella typhi GFP reporter cells, confirmation, 4 h (AID 1850); details: Salmonella Typhi PhoP-promoter GFP reporter, fluorescence, at 50 µM, stronger effect = higher value;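 also: 0% = induced wells with vehicle and 100% = uninduced wells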

SMILES	inhibition
C=CCc1cc(C)ccc1OCCCC(C(=O)OCC)C(=O)OCC	-4.53%
CCCCOc1ccc(C)cc1CN(CCO)CCO	-0.81%
Cc1cc(NC(=O)c2cccs2)n(-c2ccccc2)n1	-5.58%
CCOC(=O)c1cn(-c2ccc([N+](=O)[O-])cc2)c2cc(Cl)c([N+](=O)[O-])cc2c1=O	-25.3%
O=C(O)c1cn(-c2ccc(F)cc2)c(=O)c2ccccc12	-6.8%
CNC(=O)C(=O)NCC1OCCN1S(=O)(=O)c1ccc([N+](=O)[O-])cc1 (configuration not stated)	0.4%
CC(=O)c1c(C)[nH]c(C(=O)COC(=O)c2ccc3c(=O)n4c(nc3c2)CCC4)c1C	-1.34%
CCn1nnc(NC(=O)c2ccc(-c3ccccc3[N+](=O)[O-])o2)n1	11.3%
CCn1nnc(NC(=O)c2ccc(Br)o2)n1	3.35%
Cc1ccccc1NC(=O)c1ccc([N+](=O)[O-])o1	11.6%
CC(=O)c1ccc(NC(=O)c2ccc([N+](=O)[O-])o2)cc1	10.8%
Cc1cccc(NC(=O)c2ccc([N+](=O)[O-])o2)c1C	-7.49%
Cc1ccc2nsnc2c1NC(=O)c1ccc([N+](=O)[O-])o1	1.72%
O=C(Nc1c(Cl)ccc2nsnc12)c1ccco1	-5.33%
O=C(Nc1ccc(Cc2ccncc2)cc1)c1ccc(Br)o1	7.97%
Cc1c(C(=O)N2CCC(N3CCSCC3)CC2)oc2c(F)cccc12	-3.19%
Cc1cc(NC(=O)NCC(F)(F)F)no1	-7.59%
CCN(CC)C(=O)c1sc2nc(N3CCOCC3)c3c(c2c1N)CCCC3	3.42%
O=C(Nc1ccccc1Cl)NC1(C(=O)NCc2ccncc2)CCCCC1	9.06%
CC(C)Cn1c(SCc2nc3ccccc3c(=O)[nH]2)nc2ccccc2c1=O	-7.91%
Cc1sc(NC(=O)C2=COCCO2)nc1-c1ccc(F)cc1	-5.87%

SMILES	inhibition
O=C1CSC(c2ccc3c(c2)OCO3)N1c1ccc(Oc2ccccc2)cc1 (configuration not stated)	7.07%
c1ccc(CSc2ccc(-c3ccco3)nn2)cc1	9.52%
Fc1ccc(CSc2ccc(-c3ccco3)nn2)cc1	6.93%
C[C@]12CCC(=O)C=C1CC[C@@H]1C2CC[C@]2(C)C(=O)CCC12 (some centres not stated)	-12.1%
O=[N+]([O-])c1ccc(N/N=C/c2ccccc2)c(F)c1	-8.42%
O=C(CCc1nnc(Cc2ccc(-c3ccccc3)cc2)o1)NCCc1cccnc1	-5.62%
O=C(Oc1c(Cl)cc(Cl)c2cccnc12)c1cccs1	13.7%
O=C(Oc1ccc(Cl)c2cccnc12)c1cccc([N+](=O)[O-])c1	-4.89%
O=C(Oc1cccc2cccnc12)c1cccc([N+](=O)[O-])c1	1.2%
O=C(Oc1ccc(Cl)c2cccnc12)c1ccco1	-5.73%
O=C(Nc1cccc(Cl)c1)c1ccc(=O)[nH]n1	12.7%
CC1CCC(NC(=O)c2nn(C)c3c2CS(=O)(=O)c2ccccc2-3)CC1 (configuration not stated)	5.03%
COc1cccc(C(=O)NNC(=O)Cc2ccc(Cl)cc2)c1	-3.92%
CSCCC(N=C(NS(=O)(=O)c1ccc(C)cc1)c1ccccc1)C(=O)O (configuration not stated)	-3.75%
CCC(C)(C)NC(=O)CN(C(=O)c1snc(C(N)=O)c1N)c1ccc2nc(C)sc2c1	-5.66%
O=C(CCN1C(=O)C2C3C=CC(C3)C2C1=O)N1CCN(c2ccccc2F)CC1 (configuration not stated)	18.6%
COC(=O)CSc1nc2nc(-c3cccs3)cc(C(F)(F)F)c2c(=O)[nH]1	-1.37%
CCOC(=O)c1cc2c(cn1)[nH]c1ccccc12	9.76% and 5.1%
CNC(=O)c1cc2c(cn1)[nH]c1ccccc12	3.35%
CCOC(=O)CCC(=O)Nc1ccc(S(=O)(=O)Nc2cc(OC)nc(OC)n2)cc1	-6.86%
Cc1cc(C)c2c3c(sc2n1)C(=O)N(C)CC(=O)N3	-4.13%

SMILES	inhibition
C/C(N)=C(/C#N)C(=O)COC(=O)CCC1CCCC1	0.41%
N#CCC(=O)Nc1ccc(C(=O)N2CCN(c3ccccn3)CC2)cc1	14.2%
CN(C)c1ccc(CN(Cc2ccco2)C(=O)c2ccco2)cc1	-2.38%
CS(=O)(=O)N1CCC(Oc2ccccc2C(=O)NC2CCCCCC2)CC1	-17.3%
CC(=O)c1cnc(Nc2cccc(C)c2)s1	-8.01%
Cn1c(CNC(=O)CNS(=O)(=O)c2ccc(Br)cc2)cc(=O)n(C)c1=O	-1.92%
CC(C)c1ccc(OCC(=O)NNC(=S)NC(=O)c2cccs2)c(Br)c1	-8.98%
COc1ccc2oc(C(=O)OCC(=O)N(C)CC(=O)Nc3ccc(C)cc3)c(C)c2c1	6.55%
O=C(c1ccc([N+](=O)[O-])o1)N1CCN(Cc2ccccc2)CC1	-0.17%
CC1CCN(C(=O)c2ccc([N+](=O)[O-])o2)CC1	5.43%
COc1ccc(C(=O)Nc2ccc(N3CCCC3)cc2)cc1	-0.89%
COc1ccccc1NC(=O)COc1ccc(C(=O)OCC(=O)NC(C)(C)C)cc1OC	-5.27%
NC(N)=N/N=C/c1ccc(Cl)cc1Cl	14.2%
COc1cc(/C=N/N=C(N)N)ccc1OCc1ccc(Cl)cc1	49.6%
FCCCOc1ccc(/C=N/OCc2ccc(Cl)cc2Cl)cc1	14.7%
COc1cc(/C=N/N=C(N)N)ccc1OCc1ccccc1Cl	-7.28%
Clc1ccccc1COc1ccc(/C=N/n2cnnc2)cc1	-10.4%
NC(N)=N/N=C/c1ccc(OCc2ccccc2)cc1	17%
CCCCCCCNC(=O)C1CC(=O)N(C)C(=Nc2ccc(OC)cc2)S1 (configuration not stated)	-2.09%
CCOc1cc(C(=O)OC(C)C(=O)Nc2ccc(S(N)(=O)=O)cc2)ccc1OCC(=O)N1CCOCC1 (configuration not stated)	8.2%
